DT40 TDP1 no CPT – qHTS for Inhibitors of human tyrosyl-DNA phosphodiesterase 1 (TDP1): qHTS in cells in absence of CPT | DT40 Tdp1-/- hTDP1 cells, no CPT, ATP luminescence, 48 h | Potency, µM (doses to about 46.2 µM), inactives show at the top dose activity change, negative = growth inhibition, hits mostly inhibitors | actives 15% (n = 420,000); also: nearly all actives have a fitted effect of over 55% in size
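Chicken DT40 Tdp1-/- cells stably complemented with human TDP1 were seeded at 400 cells/well with DMSO in place of 20 nM camptothecin. After compound pinning, cells grew at least 48 hr at 37 °C; viability read by CellTiter-Glo luminescence.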
KB-V1 cytotox – KB-V1 MDR subline cytotoxicity; KB-V1 MDR cells viability, CellTiter-Glo, 72 h; Potency, µM (highest dose often 46.1 µM), hits mostly cytotoxic; actives 3.4% (n = 400,000); also: nearly all actives have a fitted effect of over 60% in size
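qHTS viability screen in drug-selected KB-V1 MDR cells: 72 h compound treatment at 37 degrees C, ATP luminescence end point.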
KB-3-1 cytotox – kills parental KB-3-1 adenocarcinoma cells. AID 1347075. actives 1.4% (n = 400,000). Potency, µM (series often up to 46.1 µM), actives largely listed as cytotoxic. KB-3-1 viability, CellTiter-Glo ATP luminescence, 72 h; also: nearly all actives have a fitted effect of over 60% in size
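Using CellTiter-Glo luminescence, growth of non-resistant KB-3-1 adenocarcinoma cells is assessed 72 h after pin-tool compound addition at 37 °C. Normalized responses across the concentration series yield fitted curves.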
HT1080 IDH1KD tx – kills HT-1080 cells with IDH1 knockdown; HT-1080 IDH1 knockdown viability, ATP luminescence, 48 h; Potency, µM (titrated, usually from 46.1 µM), for the others: at the top dose activity, negative = toxicity, actives largely listed as cytotoxic; actives 2% (n = 360,000);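 also: 0% = DMSO wells and -100% = cell-free medium wells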
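Assay cells: HT-1080 with IDH1 knockdown, 750 per well, RPMI/5% FBS. Exposure: 48 h at 37 °C following 2 h pre-incubation. Read: CellTiter-Glo luminescence; fitted concentration-response, curve class assigned.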
TDP1 cell CPT – growth inhibition of DT40 Tdp1-/-;hTDP1 cells with camptothecin (screen for TDP1 inhibitors) | actives 12% (n = 420,000) | chicken DT40 Tdp1-/-;hTDP1 cells + 20 nM CPT, ATP luminescence, 48 h | AID 686979 | Potency, µM (highest dose often 46.2 µM), for inactives: at the highest dose activity change, negative = growth inhibition, most hits filed as inhibitors; also: nearly all actives have a fitted effect of over 55% in size
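Chicken DT40 Tdp1-/- cells complemented with human TDP1, 400 cells/well, exposed to compounds plus 20 nM camptothecin for at least 48 h at 37 C; viability read as ATP content by CellTiter-Glo luminescence.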
HT1080NT lethal – kills 2HG-producing HT-1080-NT fibrosarcoma cells | actives 1.6% (n = 360,000) | AID 686970 | Potency, µM (top dose mostly 46.1 µM), for the others: at the highest dose activity, negative = less viability, actives largely listed as cytotoxic | HT-1080-NT fibrosarcoma viability, CellTiter-Glo ATP luminescence, 48 h;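 also: NT is the 2HG producing partner of a matched IDH1 knockdown line; 0% = DMSO-treated cells and -100% = media-only wells without cells; nearly all actives have a fitted effect of over 55% in size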
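750 cells/well, RPMI + 5% FBS; 2 h settle, compound pin-transfer, 48 h at 37 degrees C. CellTiter-Glo 10 min RT, luminescence. Normalized to DMSO and media-only wells.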
* = called active by the depositor. A selection: hits, their analogues and other compounds. The true share with any hit is near 19%. Calls follow the shape of the dose curve; as a rule, active = well fitted curve in the direction sought with a large enough effect; inconclusive = small, poorly fitted or top-dose-only effect, or another doubt; inactive = no such curve, though single readings can be large; an effect the other way counts as inactive or inconclusive. Unless noted, % is scaled to controls: 0 for no effect and ±100 for the full control effect; potency is read from the fitted curve at half-maximal effect.

COc1cccc(C(NC(C)=O)c2nc(-c3ccc(C)c(C)c3)cs2)c1 (configuration not stated) was read as DT40 TDP1 no CPT inconclusive, KB-V1 cytotox inactive, KB-3-1 cytotox inactive, HT1080 IDH1KD tx 3%, TDP1 cell CPT inconclusive and HT1080NT lethal 5%.
CCCc1cc(=O)oc2c3c(cc(OCC(=O)NCc4ccccn4)c12)OC(C)(C)CC3 was read as DT40 TDP1 no CPT inconclusive, KB-V1 cytotox inactive, KB-3-1 cytotox inactive, HT1080 IDH1KD tx -9%, TDP1 cell CPT 23µM* and HT1080NT lethal -2%.
`CCc1ccc(N2C=C(C(=O)OC)C(c3ccccc3F)C(C#N)=C2N)cc1` (configuration not stated) gave DT40 TDP1 no CPT 23µM*, KB-V1 cytotox inconclusive, KB-3-1 cytotox inactive, HT1080 IDH1KD tx inconclusive, TDP1 cell CPT inconclusive and HT1080NT lethal inconclusive.
Screening O=C(Nc1ccc(Oc2ccccc2)cc1)C1CCCN(c2ncccn2)C1 (configuration not stated) returned DT40 TDP1 no CPT -22%, KB-V1 cytotox 5.8µM*, KB-3-1 cytotox inactive, HT1080 IDH1KD tx 4%, TDP1 cell CPT -1% and HT1080NT lethal 0%.
`O=C(NCCN1CCC(n2c(=O)[nH]c3ccccc32)CC1)c1ccc(Cl)cc1Cl` gave DT40 TDP1 no CPT inconclusive, KB-V1 cytotox inconclusive, KB-3-1 cytotox inactive, HT1080 IDH1KD tx inconclusive, TDP1 cell CPT inconclusive and HT1080NT lethal inconclusive.
Cc1c(NC(=O)Nc2ccc(Cl)c(Cl)c2)sc(=S)n1C was read as DT40 TDP1 no CPT inconclusive, KB-V1 cytotox inconclusive, KB-3-1 cytotox inconclusive, HT1080 IDH1KD tx inconclusive, TDP1 cell CPT 26µM* and HT1080NT lethal inconclusive.
For Cc1ccc(/C=c2/sc3n(c2=O)CCCN=3)o1 the results were DT40 TDP1 no CPT -18%, KB-V1 cytotox inactive, KB-3-1 cytotox inactive, HT1080 IDH1KD tx 9%, TDP1 cell CPT inconclusive and HT1080NT lethal 15%.
`Cc1ccc(/C=N/NC(=O)CCCOc2ccc(Cl)cc2Cl)cc1[N+](=O)[O-]` gave DT40 TDP1 no CPT -27%, KB-V1 cytotox inactive, KB-3-1 cytotox inconclusive, HT1080 IDH1KD tx inconclusive, TDP1 cell CPT -17% and HT1080NT lethal inconclusive.
Screening Cc1cccc(-n2c(C)nnc2SCC(=O)NC(C)c2ccco2)c1 (configuration not stated) returned DT40 TDP1 no CPT -14%, KB-V1 cytotox inactive, KB-3-1 cytotox inactive and TDP1 cell CPT -19%.
CCC(Sc1nccn1C)C(=O)Nc1ccc(Cl)cn1 (configuration not stated) was read as DT40 TDP1 no CPT -4%, KB-V1 cytotox inconclusive, KB-3-1 cytotox inactive, HT1080 IDH1KD tx 9%, TDP1 cell CPT -14% and HT1080NT lethal 16%.
C=CCNC(=O)c1sc(-c2ccccc2)nc1C was read as DT40 TDP1 no CPT -2%, KB-V1 cytotox inactive, KB-3-1 cytotox inactive, HT1080 IDH1KD tx 13%, TDP1 cell CPT 1% and HT1080NT lethal 14%.
Screening CCOc1ccc2nnnn2n1 returned DT40 TDP1 no CPT 6%, KB-V1 cytotox inconclusive, KB-3-1 cytotox inactive, HT1080 IDH1KD tx 6%, TDP1 cell CPT 0% and HT1080NT lethal 11%.
Screening CCN(CC)CCNC(=O)C(Cl)=C1C(Cl)=C(Cl)C(Cl)=C1Cl returned DT40 TDP1 no CPT 16µM*, KB-V1 cytotox inconclusive, KB-3-1 cytotox inconclusive, HT1080 IDH1KD tx inconclusive, TDP1 cell CPT inconclusive and HT1080NT lethal -24%.
For O=C(Nc1ccncc1)c1ccc(Cl)c(S(=O)(=O)N2CCCC2)c1 the results were DT40 TDP1 no CPT 26µM*, KB-V1 cytotox inconclusive, KB-3-1 cytotox inactive, HT1080 IDH1KD tx -16%, TDP1 cell CPT inconclusive and HT1080NT lethal inconclusive.
For COc1cccc(CNC2CCCc3ccccc32)c1OC (configuration not stated) the results were DT40 TDP1 no CPT inconclusive, KB-V1 cytotox inconclusive, KB-3-1 cytotox inactive, HT1080 IDH1KD tx -6%, TDP1 cell CPT -16% and HT1080NT lethal 0%.
